# In PubChem BioAssay (NCATS):
# Several values for one entry are separate records, joined by “and”; a condition that tells them apart may be missing. Identical values can stand only once. Results filed as inconclusive are left out. More than one record can exist for a structure, and the calls need not agree. Activity calls are given as the source filed them. The call rests on the fitted dose curve; in most records, active means well fitted curve in the direction sought with a large enough effect; inconclusive means small, poorly fitted or top-dose-only effect, or another doubt; inactive means no such curve, though single readings can be large; an effect the other way counts as inactive or inconclusive.
# Experiments:
# [1] = Viability qHTS for spleen associated tyrosine kinase inhibitor (SYKi) naive MV4-11 cells (AID 1963823); conditions: MV4-11 AML viability, CellTiter-Glo luminescence, 72 h; series mostly up to 45 µM; further: nearly all actives have a fitted effect of over 40% in size
# How it was run: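 Seeding of 500 SYKi-naive MV4-11 cells per well onto pre-dispensed compounds preceded a 72 hr incubation at 37 C. Luminescent CellTiter-Glo signal, read after 10 min at room temperature, reflected viable cells.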
# [2] = Viability qHTS for spleen associated tyrosine kinase inhibitor (SYKi) drug resistant MV4-11 cells (AID 1963824); conditions: SYKi-resistant MV4-11 viability, CellTiter-Glo, 72 h; series mostly up to 45 µM; further: nearly all actives have a fitted effect of over 35% in size
# How it was run: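 SYK inhibitor-resistant MV4-11 AML cells, 500 per well, added to predispensed compounds and incubated 72 hr at 37 C, 5% CO2. Viability measured by CellTiter-Glo luminescence after 10 min at room temperature.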
# [3] = Quantitative highthroughput screen to assess conditional lethalithy of P12 Ichikawa cells grown in Human Plasma-Like Medium with dialyzed fetal bovine serum (HPLM+ds) (AID 1963879); conditions: ATP luminescence, 48 h; Potency: viability; series mostly up to 45.8 µM; further: nearly all actives have a fitted effect of over 35% in size
# How it was run: (§1)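 Each medium arm—HPLM with 10% dialyzed FBS, or RPMI1640 with 5 mM glucose and 10% untreated or dialyzed FBS—was screened against an 11-point, 3-fold compound titration for 48 h at 37 °C, with CellTiter-Glo luminescence as endpoint.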
# [4] = Cellular viability qHTS for adrenocortical cancer (ACC) cell line SW-13 (AID 1963989); conditions: SW-13 ACC cells viability, CellTiter-Glo, 48 h; activity (max response): stronger effect = lower value; further: nearly all actives have a fitted effect of over 65% in size;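 on activity (max response): cells grown in serum-free medium with ITS supplement; on the % scale 0 is the no-effect control and ±100 the full control effect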
# How it was run: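 SW-13 cells in ITS-supplemented serum-free DMEM were plated overnight, then exposed for 48 h at 37C to compound titrations (up to 46 uM final). Viability was read by CellTiter-Glo luminescence; four-parameter logistic fits gave IC50 and efficacy.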
# [5] = Cellular viability qHTS for adrenocortical cancer (ACC) cell line NCI-H295R (AID 1963990); conditions: CellTiter-Glo ATP luminescence, 48 h; series mostly up to 46.1 µM; further: nearly all actives have a fitted effect of over 60% in size
# How it was run: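 Luminescent ATP read-out (CellTiter-Glo, 20 min RT) after 48 h drug exposure of NCI-H295R cells; a titration up to 46 uM final. Data normalized to doxorubicin (100% inhibition) and DMSO (0%); 4-parameter fit gives IC50, max response.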
# [6] = Quantitative highthroughput screen to assess conditional lethalithy of P12 Ichikawa cells grown in RPMI1640 with untreated serum (RPMI+s) (AID 1963881); conditions: ATP luminescence, 48 h; Potency: viability; series mostly up to 45.8 µM; further: nearly all actives have a fitted effect of over 35% in size;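 on Viability: 100% = DMSO wells and 0% = empty wells without cells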
# How it was run: as §1
# [7] = Quantitative highthroughput screen to assess conditional lethalithy of SEM cells grown in RPMI1640 with dialyzed fetal bovine serum (RPMI+ds) (AID 1963884); conditions: SEM B-ALL cells, RPMI+dialyzed FBS, CellTiter-Glo viability, 48 h; series mostly up to 45.8 µM; further: nearly all actives have a fitted effect of over 35% in size;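 on Viability: 100% = DMSO control wells and 0% = empty wells without cells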
# How it was run: as §1
# [8] = Quantitative highthroughput screen to assess conditional lethalithy of SEM cells grown in Human Plasma-Like Medium with dialyzed fetal bovine serum (HPLM+ds) (AID 1963882); conditions: SEM B-ALL cells in HPLM+ds, CellTiter-Glo viability, 48 h; series mostly up to 45.8 µM; further: nearly all actives have a fitted effect of over 35% in size
# How it was run: as §1
# [9] = Quantitative highthroughput screen to assess conditional lethalithy of P12 Ichikawa cells grown in RPMI1640 with dialyzed fetal bovine serum (RPMI+ds) (AID 1963880); conditions: ATP luminescence, 48 h; Potency: P12-Ichikawa viability; series mostly up to 45.8 µM; further: nearly all actives have a fitted effect of over 35% in size;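 on Viability: 100% = DMSO wells and 0% = empty wells on each plate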
# How it was run: as §1
# [10] = Quantitative highthroughput screen to assess conditional lethalithy of SEM cells grown in RPMI1640 with unreated serum (RPMI+s) (AID 1963883); conditions: SEM B-ALL cells, CellTiter-Glo viability, 48 h; series mostly up to 45.8 µM; further: nearly all actives have a fitted effect of over 35% in size;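 on Viability: 100% = DMSO wells and 0% = empty wells without cells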
# How it was run: as §1
# Potency means the concentration at half of the fitted maximal effect.
Compound,Potency [1],Potency [2],Potency [3],Potency [4],Potency [5],Potency [6],Potency [7],Potency [8],Potency [9],Potency [10],activity (max response) [4]
O=C(Nc1cccc(C(F)(F)F)c1)Nc1cc(S(=O)(=O)NC2CC2)ccc1-c1ccsc1,14.8 µM (active),7.42 µM (active),inactive,28.2 µM (active),31.6 µM (active),,,,,,
Oc1ccc([C@@H]2Oc3ccc(O)cc3[C@@H]3CCC[C@@H]32)cc1,5.8 µM (active),4.61 µM (active),13.2 µM (active),,7.08 µM (active),11.8 µM (active),10.5 µM (active),,,,
CC(C)C[C@H](NC(=O)c1cc2ccccc2s1)C(=O)N1CCN(C(=O)[C@H](CO)NS(=O)(=O)c2ccc(Cl)cc2Cl)CC1,20.9 µM (active),16.6 µM (active),inactive,,,inactive,,,,,
COc1ccc(S(=O)(=O)Nc2cccnc2Nc2ccc(O)cc2)cc1,0.934 µM (active),0.833 µM (active),3.32 µM (active),3.16 µM (active),,3.32 µM (active),,2.35 µM (active),,,
CC(C)n1cnc2c(NCCc3ccc(O)cc3)nc(-c3csc4ccccc34)nc21,14.8 µM (active),14.8 µM (active),3.72 µM (active),,inactive,14.8 µM (active),5.26 µM (active),13.2 µM (active),13.2 µM (active),,
CCn1cc(-c2ccnc3[nH]c(-c4cccc(CN(C)C)c4)cc23)c(-c2ccc(NC(=O)N(C)C)cc2)n1,103 nM (active) and 83.3 nM (active),282 nM (active) and 235 nM (active),0.0662 µM (active),17.8 µM (active),12.6 µM (active),0.0833 µM (active),0.059 µM (active),0.0743 µM (active),0.0833 µM (active),0.0469 µM (active),
CN1CCN(c2c(F)cc3c(=O)c(C(=O)O)cn4c3c2OCN4C)CC1,inactive,inactive,inactive,,inactive,inactive,,,inactive,,-1.01% (inactive)
CCn1cc(C(=O)O)c(=O)c2cc(F)c(N3CCN(C)CC3)cc21,inactive,inactive and 16.6 µM (active),,,,4.18 µM (active),inactive,inactive,4.69 µM (active),inactive,10.8% (inactive) and 4.42% (inactive)
CC(C)(O)CC(=O)NCCn1ccc2ncnc(Nc3ccc(Oc4cccc(C(F)(F)F)c4)c(Cl)c3)c21,14.6 µM (active) and 16.6 µM (active),9.2 µM (active) and 6.61 µM (active),9.35 µM (active),14.1 µM (active),8.91 µM (active),,,,,20.9 µM (active),
CCCC1OC2C[C@@H]3[C@H]4CCC5=CC(=O)C=C[C@]5(C)[C@H]4C(O)C[C@]3(C)[C@]2(C(=O)CO)O1 (some centres undefined),16.6 µM (active),7.42 µM (active),,,inactive,,0.132 µM (active),,0.0132 µM (active),0.187 µM (active),-12.3% (inactive)
Nc1ccc(C(=O)Nc2cccc(-c3nc(N4CCOCC4)c4oc5ncccc5c4n3)c2)cn1,10.3 µM (active),3.66 µM (active),,,,,20.9 µM (active),20.9 µM (active),,18.7 µM (active),-13.4% (inactive)
Cn1c(=O)c(F)c(Nc2ccc(I)cc2F)c2c(=O)n(C[C@@H](O)CO)cnc21,0.0332 µM (active),0.0235 µM (active),,,,,2.09 µM (active),,,6.62 µM (active),
CCC[C@H](N[C@@H](C)C(=O)N1[C@@H]2CCCC[C@H]2C[C@H]1C(=O)O)C(=O)OCC,inactive,inactive,,,inactive,,inactive,,,inactive,2.75% (inactive)
COc1ccccc1N1CCN(CC(O)COc2cccc3ccccc23)CC1 (centres undefined),inactive,inactive,,,inactive,13.2 µM (active),,,,,-10.8% (inactive)
Cc1ccc(C(N)=O)cc1Nc1nccc(-c2cn(C(C)C)c3cnccc23)n1,0.0231 µM (active),0.0517 µM (active),,8.91 µM (active),12.6 µM (active),,2.09 µM (active),3.32 µM (active),,3.72 µM (active),
Cc1ccc2nc(NC(=O)CSc3nc4c(c(=O)n3-c3ccccc3)SCC4)sc2c1,inactive,inactive,,,inactive,,20.9 µM (active),,,16.6 µM (active),-6.8% (inactive)
Cc1cc(Nc2cc(CN3CCOCC3)c3nc(C)c(Cc4ccc(Cl)cc4F)n3n2)n[nH]1,146 nM (active) and 148 nM (active),259 nM (active) and 235 nM (active),,2.51 µM (active),7.94 µM (active),,1.48 µM (active),1.66 µM (active),7.43 µM (active),2.09 µM (active),
CCOc1ccn(-c2ccc(F)cc2)c(=O)c1C(=O)Nc1ccc(Oc2ccnc(N)c2Cl)c(F)c1,366 nM (active) and 525 nM (active),580 nM (active) and 1.05 µM (active),,,14.1 µM (active),,2.09 µM (active),1.48 µM (active),,3.32 µM (active),
COc1cc(Oc2ccnc3cc(OC)c(OC)cc23)ccc1NC(=O)NC(C)c1nccs1 (centres undefined),inactive and 7.42 µM (active),14.8 µM (active),,,,,,,,33.2 µM (active),0.628% (inactive)
